D1 antag = human D1 dopamine receptor antagonism; actives 3.2% (n = 360,000); HEK293 TREx D1 cells, calcium flux, dopamine EC80; stronger effect = lower value; activity change, negative = inhibition, % at 10 µM; AID 504652; P21728; in the data active = activity change below about -30%; also: % is scaled to controls: 0 for no effect and ±100 for the full control effect
Target sequence (P21728 whole entry, looked up): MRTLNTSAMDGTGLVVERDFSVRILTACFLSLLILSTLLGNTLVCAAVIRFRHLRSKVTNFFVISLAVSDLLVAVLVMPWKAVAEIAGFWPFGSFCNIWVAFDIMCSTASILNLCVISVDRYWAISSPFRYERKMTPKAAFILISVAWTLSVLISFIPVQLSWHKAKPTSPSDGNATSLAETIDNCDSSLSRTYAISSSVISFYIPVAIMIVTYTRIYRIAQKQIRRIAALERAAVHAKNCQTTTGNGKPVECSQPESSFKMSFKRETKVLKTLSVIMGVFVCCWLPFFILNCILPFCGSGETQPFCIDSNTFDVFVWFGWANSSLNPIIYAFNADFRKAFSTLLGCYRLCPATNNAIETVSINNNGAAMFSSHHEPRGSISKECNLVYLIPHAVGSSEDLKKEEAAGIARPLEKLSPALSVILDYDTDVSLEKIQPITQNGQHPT
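Allosteric or orthosteric antagonism assessed as attenuation of the calcium response to EC80 dopamine, added 180 s after compound, in induced HEK293 Trex D1 cells loaded with no-wash calcium dye.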
D1 PAM = enhances dopamine response at the human D1 receptor; P21728; HEK293 TREx D1 cells, calcium flux, dopamine EC20 potentiation; potentiation, % at 10 µM; actives 0.036% (n = 360,000); in the data active = potentiation above about 30%; also: 0% is about no effect
D3 antag = D3 dopamine receptor (human) antagonism | D3R cells, DiscoveRx beta-arrestin luminescence, antagonist mode; stronger effect = lower value | max response, negative = inhibition, % | AID 652054 | P35462 | actives 2.5% (n = 360,000); in the data active = max response below about -50%; inconclusive = no clear call, values can overlap the other calls; also: % is scaled to controls: 0 for no effect and ±100 for the full control effect
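Cells expressing the human receptor were seeded at 1500 cells/well, incubated overnight at 37 degrees C in 5% CO2, then exposed to library compounds with dopamine controls for 90 minutes at 37 degrees C before luminescent detection.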
D1 agonist = agonists of human D1 dopamine receptor; activation, % at 2 µM; HEK293 T-REx D1 cells, calcium flux, agonist mode; actives 1% (n = 360,000); P21728; in the data active = activation above about 30%; also: 0% is about no effect
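Tetracycline-induced HEK293 TREx D1 cells, force-coupled to calcium signalling, were dye-loaded with a no-wash calcium kit. Compound was pin-added after a 10 s baseline. Fluorescence was read kinetically at 1 cycle/s for 180 s, with calcium rises flagged as agonism.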
D3 ag = activates the human D3 dopamine receptor | D3R DiscoveRx beta-arrestin cells, luminescence, 90 min | actives 0.58% (n = 410,000) | P35462 | max activation, % | AID 652048; in the data active = max activation above about 30%; also: 0% is about no effect
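Cells at 1500/well, incubated overnight, then treated with pinned compounds (dopamine as control) for 90 min at 37 degrees C. DiscoveRx reagent added for 30 - 60 minutes at room temperature; luminescence read.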
* hit, by the source's call; ? = inconclusive; . = not tested or not shown; ! = not active in a repeat. Shown are actives, neighbours in structure and some others; about 6.1% of the full set was active somewhere.

SMILES | D1 antag | D1 PAM | D3 antag | D1 agonist | D3 ag
COc1ccc(CNC(=O)CSc2ncc(S(=O)(=O)c3ccc(C)c(Cl)c3)c(=O)[nH]2)cc1 | -0.1 | -1.4 | . | 0.0 | 2.0
CN1CCC(Oc2ccccc2Sc2ccc(C(F)(F)F)cc2)CC1 | -58.3* | -6.3 | -11.3 | 52.4* | -14.5
O=C(OCC(=O)N(Cc1ccccc1)Cc1ccccc1)c1ccccc1NCCO | -1.3 | -5.7 | 47.1 | 0.3 | 12.6
O=C(Cc1ccccc1F)Nc1ccccc1N1CCCC1 | 11.0 | 0.6 | 0.2 | 0.3 | -3.4
COc1ccc(OC)c2c1sc(=NC(=O)C1CCCCC1)n2C | -7.9 | -0.4 | 18.5 | 2.2 | 19.8
O=C(CCN1C(=O)c2ccccc2S1(=O)=O)N1CCN(c2ccc(F)cc2)CC1 | 11.5 | 4.3 | 0.5 | 1.1 | 0.4
N#CCCN1CCN(S(=O)(=O)c2ccc(S(=O)(=O)N3CCCCCC3)cc2)CC1 | 20.0 | -7.7 | -11.2 | -1.2 | -8.8
O=C1OC(CCl)CN1Cc1c(Cl)cccc1Cl (stereo unspecified) | . | . | 0.0 | . | 12.4
O=C(Cc1ccccc1)N[C@@H]1c2ccccc2CC[C@@H]1OCc1ccccc1 | . | . | -90.5* | . | -20.4
O=[N+]([O-])c1cc(Cl)cc(/C=N/NC(=S)Nc2ccc(S(=O)(=O)N3CCOCC3)cc2)c1O | 17.7 | -3.8 | -53.8* | 1.8 | -18.6
CCCC(=O)Nc1sc(C)c(-c2ccc(C(C)CC)cc2)c1C#N (stereo unspecified) | . | . | 41.5 | . | 30.4*
Clc1ccc(N2CCN(Cc3ccc(Br)o3)CC2)cc1 | -3.4 | -7.5 | -52.3* | 0.9 | -22.2
Cc1nc2c(C#N)cnn2c2c1CCN(Cc1ccccc1)N2C | . | -4.3 | -6.0 | 0.5 | -1.9
Cc1ccc(NC(=O)CCc2c(C)nc3ncnn3c2C)cc1Cl | -9.1 | 1.4 | . | -0.2 | -7.4
O=S1(=O)CC(N2CCN(CC3CC3)CC2)CN1Cc1ccccc1 (stereo unspecified) | . | . | -61.4* | . | -7.4
O=C(Nc1ccc(S(=O)(=O)Nc2nccs2)cc1)c1cccc(F)c1 | -46.7* | -2.7 | -20.7 | 5.5 | -0.2
CCCCn1c(=N)n(CC(O)COc2ccccc2)c2ccccc21 (stereo unspecified) | 7.0 | -8.6 | 56.5 | 21.7 | -0.2
O=c1cc(CN2CCN(Cc3ccc(F)cc3)C(CCO)C2)[nH]c2ccccc12 (stereo unspecified) | -4.8 | -4.6 | -58.3* | 1.0 | -24.0
COc1ccc(OCCN2CCC(C(=O)NC(c3ccc(F)cc3)c3ncccc3C)CC2)cc1 (stereo unspecified) | . | . | -85.3* | . | -13.8
Fc1ccccc1-n1ncc2c1ncn1nc(-c3ccccc3Cl)nc21 | 5.2 | -0.7 | . | -0.8 | 6.2
Cc1onc(-c2ccccc2)c1C(=O)Nc1ccc(S(=O)(=O)Nc2nccs2)cc1 | -40.2* | -4.5 | -9.4 | 1.0 | -4.7
Cc1cccc2sc(N(CCCN(C)C)C(=O)CN3C(=O)c4ccccc4C3=O)nc12 | -8.8 | -1.6 | -3.4 | 33.1* | -12.8
OCCC1CN(Cc2cccs2)CCN1Cc1ccccc1 (stereo unspecified) | -2.1 | -5.1 | -24.4 | -0.2 | -19.0
CCC(NC(=O)Nc1cc(OC)ccc1OC)c1c(-n2cccc2)sc2c1CCN(CC)C2 (stereo unspecified) | 0.2 | 2.9 | . | -0.5 | -14.5
CN1CCN(c2ccc(Cl)cc2NC(=O)c2ccc([N+](=O)[O-])cc2)CC1 | -85.0* | -15.3 | -14.5 | 5.9 | -6.2
SMILES | D1 antag | D1 PAM | D3 antag | D1 agonist | D3 ag
Cn1nc(C(=O)Nc2ccc3c(c2)OCCO3)c2ccccc2c1=O | 6.7 | 1.5 | -28.6 | -0.6 | -2.0
CCOc1ccc(CNC(=O)c2c(C)nn(-c3ccc(F)cc3)c2-n2cccc2)cc1 | -12.9 | -0.3 | . | 14.7 | 3.3
Cc1ccccc1OCC(O)Cn1c(=N)n(CCN2CCOCC2)c2ccccc21 (stereo unspecified) | -34.7*! | -6.5 | 5.3 | 4.9 | -3.0
COc1ccc(C2=NCCc3cc(OC)c(OC)cc32)cc1OC | 8.7 | -2.7 | -8.1 | 1.7 | 1.5
COc1ccc2oc(-c3cccc(NC(=O)c4cc([N+](=O)[O-])ccc4N4CCOCC4)c3)nc2c1 | 2.5 | -2.0 | . | 0.0 | 0.0
O=C1CSC(c2ccccn2)N1c1ccc(Cl)c(Cl)c1 (stereo unspecified) | 5.9 | -4.2 | -10.7 | 9.7 | -0.2
CC(C)CN(CCCNC(=O)c1cc(-c2ccc(Br)s2)nc2ccccc12)CC(C)C | 9.5 | 1.8 | . | -1.2 | 4.5
Cc1ccnc(NC(=O)CCC(=O)N(CC(=O)NC2CCCCC2)c2cccc(C)c2C)c1 | -42.4* | -4.0 | 11.7 | 0.8 | -11.9
OC(CSc1ccccc1Cl)CN1CCN(c2ccccc2F)CC1 (stereo unspecified) | -3.2 | -5.5 | -67.1* | 2.6 | 1.1
CC(C)(C)c1cc2cccnc2n1Cc1cccc(Cl)c1 | -30.5* | -8.9 | 0.0 | 26.7 | -6.6
O=C(/C=C/c1cccc([N+](=O)[O-])c1)N1CCN(Cc2ccc3c(c2)OCO3)CC1 | -34.1* | -8.7 | -8.1 | 2.5 | -4.1
CC(C)c1ccc(NC2(C#N)C(=O)Nc3ccccc32)cc1 (stereo unspecified) | -21.8 | -6.2 | -53.5* | 1.1 | -6.5
CCOC(=O)c1cc(-c2ccc(OC)cc2)n(CCC(=O)Nc2ccccc2OC)c1C | -21.5 | -1.0 | . | 2.8 | -17.4
CCC(=O)Nc1ccc(C(=O)N/N=C/c2cc(Br)c(OC)cc2OC)cc1 | -30.8* | -8.5 | 7.3 | 2.1 | 0.8
O=S(=O)(Nc1nc2ccccc2[nH]1)c1ccc(Cl)cc1 | -19.6 | -2.8 | -22.5 | 1.7 | -6.1
Cc1ccc(N(CC(=O)NCCc2ccccc2C)S(=O)(=O)N(C)C)cc1 | -12.4 | -1.5 | . | -2.0 | -7.7
CN1CCN(CCC(=O)N2c3ccccc3Sc3ccc(Cl)cc32)CC1 | -23.4 | -6.7 | -50.9* | 5.4 | -13.2
CC1CCN(CC(=O)Nc2ccc(S(=O)(=O)N3CCC(C)CC3)cc2)CC1 | -4.0 | -3.5 | -11.8 | 10.8 | 2.5

Screening data as filed in PubChem.
